Results: PubChem BioAssay AID827 (SRMLSC, 2007)
Among all 140,000 compounds or so, about 1,700 (1.2%) were called active. The sample holds actives, similar compounds and a random draw of the others, so the mix is not that of the screen. Values without a mark were called inactive.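 Rule for the calls: active = viability at or below a set limit, 4 SD under the median of all tested compounds (cut at about 3.7% in these data); inactive = the rest.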

experiment: viability loss in PTEN-deleted colon tumor cells – cell-based, HCT116, CellTiter-Glo, primary screen (AID 827); conditions: HCT116 PTEN-null viability, 60 h, at 10 µM, active compounds read low;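 note: PTEN knockout HCT116 line with beta catenin targeted HCT116 as companion control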

Row | SMILES | viability
1 | O=C(Nn1c(-c2ccc(Cl)cc2)nc2ccccc2c1=O)c1cccnc1Cl | 102%
2 | CN1CCN(CCCNC(=O)c2cc3c(=O)oc4ccccc4c3s2)CC1 | 109%
3 | Cc1c(C(=O)NCCCc2ccccc2)cccc1[N+](=O)[O-] | 44.8%
4 | Clc1cccc(CN2COc3c(cc(Cl)c4cccnc34)C2)c1 | 3.76% (active)
5 | O=C(CC(=O)Nc1ccc(Cl)c(Cl)c1)N/N=C/c1ccc(O)cc1 | 86.7%
6 | COc1ccc(C/C(C)=N/NC(=O)c2cc(C)oc2C)cc1 | 98.5%
7 | COC(=O)Cc1csc(/N=C/c2c(O)n(-c3cccc(C(F)(F)F)c3)c(=O)c3ccccc23)n1 | 47.7%
8 | O=C(NCc1ccc(Cl)c(Cl)c1)c1cccnc1 | 100%
9 | CSc1nc(N)c(C#N)c(-c2ccccc2Cl)c1C#N | 86.3%
10 | COc1ccc(C2CC(c3ccccc3)=NN2C(=O)c2ccc(Cl)c([N+](=O)[O-])c2)cc1 (centres undefined) | 10.4%
11 | COC(=O)c1c(NC(=O)CN2CCN(S(=O)(=O)c3ccccc3[N+](=O)[O-])CC2)sc2c1CCC(C)C2 (centres undefined) | 93.5%
12 | COc1ccc(CCN(C(=O)COc2ccccc2)c2nc(-c3ccccc3)cs2)cc1OC | 74.5%
13 | CNC(=S)N/N=C/c1cn(Cc2ccc(C)cc2)c2ccccc12 | 49.9%
14 | S=C(NCc1ccc(Cl)cc1)NC1CCCCC1 | 77.6%
15 | NC(N)=N/N=C/c1ccc(OCc2ccc(Cl)cc2Cl)cc1 | 1.56% (active)
16 | CCOc1cc(N2CCOCC2)c(OCC)cc1NC(=O)COC(=O)[C@H](Cc1c[nH]c2ccccc12)NC(C)=O | 93.5%
17 | CC1CCN(c2ccc(C(=O)NCc3ccc4c(c3)OCO4)cc2[N+](=O)[O-])CC1 | 85.2%
18 | O=C(Nc1ccccc1)c1cc2ccccc2[nH]1 | 66.4%
19 | O=C(CN1C(=O)C2C3CCC(C3)C2C1=O)Oc1ccc2ccccc2c1 (centres undefined) | 86%
20 | CC(C[N+](C)(C)C)OC(N)=O (centres undefined) | 1.03% (active)

Row | SMILES | viability
21 | COc1ccc(NC(=O)/C(Cl)=C(/Cl)S(=O)Cc2ccc(C)cc2)cn1 (centres undefined) | 0.92% (active)
22 | c1ccc2c(c1)C(=NC1CCCCC1)NC2=NC1CCCCC1 | 1.88% (active)
23 | Cn1cc(C(=O)NCc2ccccc2F)cn1 | 102%
24 | O=C(c1cccc2ccccc12)N1CCN(c2ccccc2F)CC1 | 90.8%
25 | CC(=O)c1c(N2CCN(c3ccc(F)cc3)CC2)nc(=S)n(-c2ccccc2)c1C | 93%
26 | C=CCNC(=O)c1ccccc1NC(=O)c1ccc(Cl)c(S(=O)(=O)Nc2cccc(C)c2C)c1 | 55.4%
27 | CCCCOc1ccc(C(=O)NN2CCN(C)CC2)cc1 | 102%
28 | Cc1ccc(C(=O)/C=C/Nc2ccc(S(=O)(=O)Nc3onc(C)c3C)cc2)cc1 | 92.7%
29 | Cc1ccc(C(=O)N2CC(=O)Nc3ccccc32)o1 | 100%
30 | Cc1ccc(C(CC(=O)O)Nc2nc(N3CCCCC3)nc(N3CCCCC3)n2)cc1 (centres undefined) | 99.5%
31 | Cc1ccc(C(=O)NCC2CCCO2)o1 (centres undefined) | 101%
32 | CCn1c(/C=N/NC(=O)c2ccc(OC)cc2)nc2ccccc21 | 14.3%
33 | S=c1[nH]nc(-c2cccnc2)n1/N=C/C(Cl)=C\c1ccccc1 | 8.01%
34 | CC1CCN(c2ccc(C(=O)Nc3nnc(C4CC4)s3)cc2[N+](=O)[O-])CC1 | 96.1%
35 | COc1ccccc1N1CCN(Cc2nnnn2CCc2ccccc2)CC1 | 104%
36 | O=C(CCC(=O)c1cccs1)NCc1ccccc1 | 97.4%
37 | COc1cccc2cc(C(=O)N3CCN(C(=O)c4ccccc4)CC3)c(=O)oc12 | 87.7%
38 | Cc1ccc(S(=O)(=O)N2CCC(C(=O)N[C@@H](C)C(=O)NCc3ccco3)CC2)cc1 | 102%
39 | O=C(NCc1ccc2c(c1)OCO2)c1ccc2c(c1)C(=O)N(CC1CCCO1)C2=O (centres undefined) | 1.19% (active)
40 | OC(CNCC1CCCO1)Cn1c2ccc(Br)cc2c2cc(Br)ccc21 (centres undefined) | 1.31% (active)

Row | SMILES | viability
41 | O=[N+]([O-])c1cccc(S(=O)(=O)N2CCCCCC2)c1 | 86.5%
42 | NC1=NN(c2cccc(C(=O)O)c2)C(=O)C1 | 104%
43 | CCOc1ccc(C(=O)NC(=S)Nc2ccc(N3CCOCC3)c(Cl)c2)cc1[N+](=O)[O-] | 70.2%
44 | CCO/N=C(/C)c1c(O)cc(-c2ccccc2)n(-c2ccccc2)c1=O | 103%
45 | COc1ccccc1/C=N\Nc1cc(C)nc(-n2nc(C)cc2C)n1 | 2.6% (active)
46 | CCn1nc(C)c(/C=N/NC(=O)Cc2ccc(Cl)cc2)c1C | 91.7%
47 | COc1ccc2nc(NC(=O)[C@@H]3CCCN3C(=O)c3cccs3)sc2c1 | 85.2%
48 | Cc1cccc(C)c1Nc1nnc(SCC(=O)Nc2sccc2C#N)s1 | 92.1%
49 | Cc1ccc(NC(=O)CC2S/C(=N/N=C3\CCCc4ccccc43)NC2=O)cc1 (centres undefined) | 65.5%
50 | COc1ccc(/C=C(/NC(=O)c2ccc(C)cc2)c2nc3ccccc3[nH]2)cc1OC | 99.4%
51 | CC(C)Nc1nnc(SCC(=O)/C=C2\N(C)c3ccccc3C2(C)C)s1 | 79%
52 | CCOc1cc(N2CCOCC2)c(OCC)cc1NC(=O)COc1cccc2cccnc12 | 3.59% (active)
53 | O=[N+]([O-])c1ccc(N2CCN(S(=O)(=O)c3ccccc3)CC2)cc1N1CCc2ccccc2C1 | 89.4%
54 | CC1=CC(C)(C)Nc2ccc(OC(=O)C(Cc3ccccc3)N3C(=O)C4CCCCC4C3=O)cc21 (centres undefined) | 45.7%
55 | Cc1coc2c(O)cc3c(c12)OC1(N2CCCCC2)C(=O)NCCCC31 (centres undefined) | 2.96% (active)
56 | CCN1/C(=C/c2ccc3ccc(C)cc3[n+]2CC)Sc2ccccc21 | 2.61% (active)
57 | O=C(/C=C/c1ccc(Cl)cc1Cl)NCc1ccco1 | 96.5%
58 | CSCCC(NC(=O)COc1ccccc1)C(=O)Nc1ccc(C)cc1 (centres undefined) | 96.1%
59 | CC(=O)NCCC(=O)Nc1nc(C)c(Cc2ccc3c(c2)OCO3)s1 | 99.8%
